# From the supplement of paper PMC6555819
# Test system: FXR:RXRa (NR concentration 270 nM, RXRa partner concentration 90 nM)
# Assay: PBM binding z-score (relative to random genomic background probes); higher = stronger binding; sequences stand for … in GC…GCGATTGACAGCGTAGAATGAAGG
# In short: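 Custom Agilent 4×180K protein-binding microarrays carried double-stranded probes. Their 34-nt variable regions held direct-repeat seeds, single-nucleotide variants, half-site ablations and random human genomic background sequences. Arrays were incubated 1 h with ligand-free nuclear receptor dimers in PBS pH 7.4, 2% milk, 0.02% Triton X-100, 1 mM DTT, 0.2 mg/mL BSA and 0.4 mg/ml salmon testes DNA. Antibodies against each partner (one per run) detected binding, and scanned fluorescence was regression-normalized. Binding z-scores use random background probes as reference.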
row,Sequence,PBM binding z-score
1,TAGCCTAGGTCATGGGCCAGTAGACCACGCGAAC,4.96
2,ATCGAAAGGTCGAGGTGATTATAGAGAAAGGGAA,4.57
3,CTCGAAAGGTCGGTAGAGGTGAGTATACGGATAA,2.48
4,CCTAGTAGGCCAGGGTCACTCAAGCATTTCGCTT,1.96
5,CCTTACGGGTCACTCCAGGCTATAGCATCGGAGT,4.45
6,CGAACTAGGTCAAGGTCAGTGAATCTCCGCACGC,4.73
7,AGAACGAGGGCACGCTGAGTTCATAGCAGAGTAG,2.2
8,GCCACTGGGGCATCAGCAGGTTACCATAACTTAA,-0.242
9,ACTAGTTGGTCAGCTGAGATCACACACAATTCGG,-0.123
10,ATTTACGGGTCAACGAGGTTATAGCACGCGTATA,7.58
11,TAGCCTAGGTCATTGGGCAAGTATAGTACGCATC,4.44
12,TCTCGGAGTACACGAAGGTCAGAGCTTTCCAGAG,0.57
13,AGAACGAGGGCACGGTGAGTTGATAGCAGAGTAG,1.12
14,TCAAGCAGGCCAGAGGGTCACTCAAGAGGTACGG,1.15
15,CAAACTAGGTCACAGAGGCCAAAGTCCGTGCGTA,4.93
16,CGTCAAAGTACAACTAAGGTAACGTAAAGCACGC,0.707
17,TCTTGTAGATCAAGCAGGTTAAGAAAGCCTGAGT,0.0308
18,TCATATAGGTAATACAGGTAAAAGTCGGCATCTA,1.15
19,AATACAGGGTCACTAGGCCAGAATAGGTACGAAT,6.2
20,CGAACTAGGTCATTGACAGGAGAGTGAATAGTAA,4.67

row,Sequence,PBM binding z-score
1,ATATGTAGGTTGTCGGGTCATTCAGTTTGCGCAT,2.12
2,TAGCCTGGGTCATGGGCCAGTATACCACGCGAAC,3.85
3,CGTCCAAGGTCAAGGGTCAGTGAAGAGATGACGG,7.75
4,ATCGAAAGATCGACGAGGTGAGTATACACCGTTT,-0.0851
5,TCTTGTAGATCAAGCAGGTTAAGATAGCCTGAGT,0.371
6,GCTACTAGTTGAAAGGGCAACCGAATGATTCTCG,0.0739
7,TCCGACAGGTGAAGGTAACTCAGGTACGCAGTCG,0.658
8,ATGTGTAGGTTAGCTGGGGTCATTCAGACTAGGC,4.6
9,TATACAGGGTCAATGGCCAGAGTACGAATGTCGA,5.92
10,CGTCAAAGTTCAATGTAACGTAACAGAAAGCAGC,6.08
11,ATATGTAGGTTACATCCGGGTCGTTCAGGCTATG,1.06
12,CCCTACGGGTCACTGACAGGTTATAGCATTTGGA,5.12
13,AGTCAAAGTTCATCTAGGTAACGCAAGATATGCT,6.85
14,CGTCCAAGATCAATGCTAGGTCAGTGAAAGCATT,0.162
15,TAGCCTAGGTCATTCAGGAGCCAGTATAGAAAGC,4.36
16,CCTGCTAGGTCAATGTTCAGCTAAAGCAGCTCGC,3.04
17,TCCAGTAGGTTAGGGGCATTCAGAATGGCGTCGA,0.986
18,TCGCGGAGGACACGAAGGTCAGAGCTTTCCAGAG,0.923
19,CGAAGTAGGTCATCCAGGACAGTGAATACATTGA,4.86
